Compound activity deposited in PubChem by Broad Institute.
esBAF inh: inhibitors of esBAF chromatin remodeling in mouse ES cells. Bmi1-luciferase knock-in reporter, 24 h; 100% = twice the neutral-well signal. reporter increase, % at 12.5 µM. hit rate 2% among 350,000. AID 602393; in the data active = activation above about 40%; inconclusive = no clear call, values can overlap the other calls;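 note: a rise in the Bmi1 reporter signal indicates esBAF inhibition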
Statin myotox sup: suppressors of simvastatin-induced myotoxicity in C2C12 myotubes | ATP luminescence, 48 h; scaled: DMSO 0, geranylgeraniol control 100 | hit rate 0.78% among 330,000 | rescue of ATP level, % at 7.49 µM;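 active = mean ATP rescue above about 67%, or every replicate alone reaching that limit, limit read from the data, passing the limit was not always enough; inconclusive = no clear call, values can overlap the other calls; inactive = mean under the limit and some replicate under it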;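 note: myotubes were challenged with 10 µM simvastatin during compound exposure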
MITF act: increases MITF-driven TRPM1 promoter luciferase signal; SK-MEL-5 TRPM1-promoter luciferase, 24 h; % of positive control, neutral wells = 0; activation, % at 12.5 µM; hit rate 0.75% among 300,000; AID 588334;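 active = mean activation of at least 80% with every replicate also reaching 80%; inconclusive = mean reaches 80% but some replicate falls short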
LMP1 NFkB inh: inhibitors of Epstein-Barr LMP1-induced NF-kappaB reporter. LMP1-induced NF-kappaB luciferase reporter cells, luminescence. inhibition, % at 12.5 µM. hit rate 0.69% among 350,000; in the data active = inhibition above about 41%; inconclusive = no clear call, values can overlap the other calls
Wnt bcat act: activates Wnt/beta-catenin signaling in a reporter cell assay. activator, plate reader. activation, % at 9.35 µM. hit rate 1.2% among 300,000. AID 743398; in the data active = activation above about 30%, passing the limit was not always enough; inconclusive = no clear call, values can overlap the other calls
MITF TRPM1 inh: MITF TRPM1 promoter inhibition in SK-MEL-5 cells | inhibition, % at 12.5 µM | SK-MEL-5 TRPM1 promoter luciferase, 24 h | hit rate 0.83% among 330,000 | AID 488899;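 active = mean inhibition across replicates of 60% or more, whatever share of single replicates reaches that level; inconclusive = some that reach 60%, reason not given; inactive = mean inhibition across replicates below 60%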
Of the large screens only hits and unclear results are named; the others gave an inactive call. Shown are actives, neighbours in structure and some others; about 4% of the full set was active somewhere.

Nc1ccncc1N	none
Cc1cc(F)ccc1N1CCC(N2CCN(C(C)C)C(CCO)C2)CC1 (stereo unspecified)	none (no result: esBAF inh, Statin myotox sup)
COc1ccc(C)cc1NC(=O)CSc1nnc(-c2ccc(Br)cc2)o1	none
Cc1ccsc1/C=N/N1CCOCC1	none (no result: esBAF inh, Statin myotox sup)
O=C(Cc1ccc([N+](=O)[O-])cc1)N/N=C/c1ccc([N+](=O)[O-])o1	none (no result: esBAF inh, Statin myotox sup, MITF act, MITF TRPM1 inh)
CN(C)CCNc1nc2sc3c(c2c(=O)n1Cc1ccccc1)CCCCC3	none
COc1ccc2c(c1)c(=O)oc1c(C)c(OC(C)C(=O)NCC3CCC(C(=O)O)CC3)ccc12 (stereo unspecified)	none
Cc1ccc(S(=O)(=O)NCc2cn3c(C)csc3n2)cc1	none (no result: Wnt bcat act)
CC1(C)Cc2c(C#N)c(N3CCN(C(=O)c4ccco4)CC3)nc(-c3ccco3)c2CS1	Statin myotox sup 121.4
CCC(C)Nc1nc(Cl)nc(N(C#N)CN2C(=O)c3ccccc3S2(=O)=O)n1 (stereo unspecified)	MITF TRPM1 inh 69 (no result: esBAF inh, Statin myotox sup, Wnt bcat act)
O=C1c2ccccc2-c2nc3ccccc3nc21	none (no result: MITF act, Wnt bcat act)
Cc1ccc(NC(=O)c2c(Cl)n(C)c3ccccc23)cc1	esBAF inh 67 (no result: Wnt bcat act)
CC(=O)c1nn(-c2cccc(Br)c2)cc1C(=O)c1ccc(Br)cc1	none (no result: MITF act)
CC1CCN(c2ccc(C(=O)NCCc3ccccc3)cn2)CC1	esBAF inh 50 (no result: Wnt bcat act)
CCCCN(CCCC)c1ncnc2nc[nH]c12	none (no result: esBAF inh, Statin myotox sup)
COc1ccc(C2c3c(ccc4ccccc34)Oc3ncn4nc(-c5ccco5)nc4c32)cc1OC (stereo unspecified)	none (no result: esBAF inh, Statin myotox sup, Wnt bcat act)
Cc1n[nH]c(=S)n1/N=C/c1ccccc1OCc1ccc(Cl)cc1	esBAF inh 52 (no result: Wnt bcat act)
CCCC(C)C(=O)Nc1cc(S(=O)(=O)N2CCCCC2)ccc1N1CCOCC1 (stereo unspecified)	none
CN(C)CC1CC/C(=C\c2ccc(O)cc2)C1=O (stereo unspecified)	none (no result: esBAF inh, Statin myotox sup, MITF TRPM1 inh)
O=C(c1ccccc1SCc1ccccc1)N1CCOCC1	none (no result: esBAF inh, Statin myotox sup)
O=C1Nc2c(c(=O)[nH]c(=O)n2Cc2ccccc2)C1(NS(=O)(=O)c1ccccc1)C(F)(F)F (stereo unspecified)	none (no result: esBAF inh, Statin myotox sup)
Cc1ccc(C)c2nc3sc(C(=O)N4CCCc5ccccc54)c(N)c3cc12	none
Cc1ccc(Nc2nnc(SCC(=O)NCC3CCCO3)s2)cc1C (stereo unspecified)	esBAF inh 47
COc1ccc(OC)c(NC(=O)C2CC(C)=C(C)CC2C(=O)O)c1 (stereo unspecified)	none
O=C(Nc1ccc2c3c(cccc13)CC2)c1ccccc1	esBAF inh 48.2 (no result: MITF act, MITF TRPM1 inh)
O=c1oc(-c2cc3ccccc3o2)nc2sc3c(c12)CCCC3	esBAF inh 53, MITF act 101
COC(=O)CCC(=O)N1CCOCCOCCN(C(=O)CCC(=O)OC)CCOCCOCC1	none (no result: Statin myotox sup)
CNC(=O)NC1CCCc2ccccc21 (stereo unspecified)	none (no result: Wnt bcat act)
COc1ccc(CN(C)C[C@@H]2OCCCC[C@@H](C)Oc3ccc(NC(=O)Nc4ccc5c(c4)OCO5)cc3C(=O)N([C@H](C)CO)C[C@H]2C)cc1	none (no result: Statin myotox sup, MITF act, LMP1 NFkB inh, Wnt bcat act, MITF TRPM1 inh)
CCN(c1ccccc1)S(=O)(=O)c1ccc(C(=O)NCc2ccccn2)cc1	none
Cc1ccc(-c2csc(N/N=C/c3ccco3)n2)cc1	esBAF inh inconclusive
Cc1ccc2cc(CCNC(=O)c3ccco3)c(=O)[nH]c2c1	MITF act 103 (no result: Wnt bcat act)
Cc1cc(N)n2ncc(-c3cccc(Br)c3)c2n1	esBAF inh 66 (no result: Wnt bcat act)
Cn1ncc2c(Nc3ccc4ccccc4c3)ncnc21	esBAF inh 53.3
CCOC(=O)CNc1ccc(C(=O)OCC)cc1[N+](=O)[O-]	none (no result: esBAF inh, Statin myotox sup)
COc1ccc(NC(=S)c2ccc(N(C)C)cc2)cc1	none (no result: esBAF inh, Statin myotox sup, Wnt bcat act)
CCc1ccc(CN(C(=O)c2cc3ccccc3oc2=O)C2CCS(=O)(=O)C2)cc1 (stereo unspecified)	esBAF inh 86 (no result: MITF act, Wnt bcat act)
CCC(CC)C(=O)NCCc1cc2cc(C)c(C)cc2[nH]c1=O	none
Cc1cccnc1NC(=S)NC(=O)c1cccs1	Wnt bcat act 34
COCCNC(=O)c1cc(-c2ccc(OC)c(OC)c2)on1	none (no result: Wnt bcat act)
Cc1ccccc1Nc1nc(N)nc(CCl)n1	none (no result: esBAF inh, Statin myotox sup, MITF act)
Cc1cccc2c(-c3ccccc3)cc(=O)[nH]c12	Statin myotox sup 83.8 (no result: MITF act)
Cc1cc(C(=O)Nc2ccc(Br)cn2)sc1C	Wnt bcat act 54 (no result: MITF act, MITF TRPM1 inh)
COc1cccc(-c2cc(C(=O)NCC3CCCO3)on2)c1 (stereo unspecified)	esBAF inh 56
CN(C)S(=O)(=O)c1cccc(NC(=O)C2Cc3ccccc3CN2C(=O)c2ccco2)c1 (stereo unspecified)	esBAF inh 44
O=C1C=CC2=C3c4cc(O)c(O)cc4CC3(O)COC2=C1O (stereo unspecified)	none
CC(=O)Nc1ccc(C=NNC(=O)CCCC(=O)NN=Cc2ccc(NC(C)=O)cc2)cc1	LMP1 NFkB inh 80.6
Cc1nn(-c2ccccc2Cl)c(Cl)c1/C=N/Nc1cccc(C(=O)O)c1	LMP1 NFkB inh 69, MITF TRPM1 inh 69 (no result: esBAF inh, Statin myotox sup, Wnt bcat act)
CNc1ncnc2c1ncn2[C@H]1CN(Cc2cccs2)C[C@@H](CO)O1	none (no result: MITF act, LMP1 NFkB inh, MITF TRPM1 inh)
O=C(Nc1ccc(Br)cn1)c1ccc(Cl)s1	esBAF inh 60, Wnt bcat act 35
COc1ccc(OC)c2c1C(=O)C(Cl)=C(Cl)C2=O	MITF TRPM1 inh 88 (no result: esBAF inh, Statin myotox sup, MITF act)
COc1ccccc1OCc1nnc(SCC(=O)NCc2ccco2)n1-c1ccccc1	none (no result: Wnt bcat act)
NS(=O)(=O)c1ccc(NC(=S)NNC(=O)CCC(=O)Nc2ccccc2Cl)cc1	none
Cn1c2ccccc2c(=O)c2cc(C#Cc3ccc(N)cc3)ccc21	none
CC(=O)Nc1nc2ccc(-c3nc4ccccc4o3)cc2s1	Wnt bcat act 79 (no result: esBAF inh, Statin myotox sup)
Cc1cc(NC(=O)CSc2nc(C3CC3)nc3sc(C)c(C)c23)no1	none
O=C(Nc1ccc2c(c1)OCCO2)c1cncc(Br)c1	Wnt bcat act 41 (no result: MITF act)
C[C@@H]1CCCCO[C@@H](CN(C)C(=O)C2CCCCC2)[C@H](C)CN([C@@H](C)CO)C(=O)c2cc(NC(=O)c3ccncc3)ccc2O1	Statin myotox sup 95 (no result: MITF act, LMP1 NFkB inh, Wnt bcat act, MITF TRPM1 inh)
CCc1cccc(NC(=O)C2CCCN2S(=O)(=O)c2ccccc2C(F)(F)F)c1 (stereo unspecified)	none
O=C(NC1CCCCC1)c1csnn1	LMP1 NFkB inh 89 (no result: esBAF inh, Statin myotox sup)
O=C(C[C@H]1CC[C@H]2[C@@H](COC[C@@H](O)CN2C(=O)c2ccncc2)O1)NC1CCC1	none (no result: MITF act, LMP1 NFkB inh, Wnt bcat act, MITF TRPM1 inh)
O=C(NCc1nnnn1-c1ccc(F)cc1)c1ccc([N+](=O)[O-])o1	Statin myotox sup 70
Cc1ccc(OCc2cc(C(=O)N(C)CC3CCOCC3)no2)cc1C	esBAF inh 69, MITF act 96
COc1ccc(Nc2n[nH]c(C)c2[N+](=O)[O-])cc1	Wnt bcat act 35 (no result: esBAF inh, Statin myotox sup)
c1ccc(CSc2nc3ccccc3[nH]2)cc1	MITF act 110.6, Wnt bcat act 68.3
CN(C)c1ccc(C=Cc2cnccn2)cc1	none
